This is a sample that favours compounds with a hit; in the whole collection about 21% have one here.
TDP1 cell CPT – DT40-hTDP1 cell growth loss with CPT | chicken DT40 Tdp1-/-;hTDP1 cells + 20 nM CPT, ATP luminescence, 48 h | Potency, µM (doses to about 46.2 µM), without a hit: at the top dose activity change, negative = growth inhibition, most hits filed as inhibitors | 420,000 compounds, 12% hits | AID 686979; further: potency means the concentration at half of the fitted maximal effect; nearly all actives have a fitted effect of over 55% in size
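Cell growth measured by CellTiter-Glo luminescence after a minimum 48 h, 37 C compound exposure with 20 nM CPT in Tdp1-knockout DT40 cells stably expressing hTDP1, seeded 400/well; qHTS titration format.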
TDP1 cell noCPT – qHTS for Inhibitors of human tyrosyl-DNA phosphodiesterase 1 (TDP1): qHTS in cells in absence of CPT | DT40 Tdp1-/- hTDP1 cells, no CPT, ATP luminescence, 48 h | Potency, µM (highest dose often 46.2 µM), without a hit: at the top dose activity change, negative = growth inhibition, usual class: inhibitors | 420,000 compounds, 15% hits | AID 686978, 2013; further: potency means the concentration at half of the fitted maximal effect; nearly all actives have a fitted effect of over 55% in size
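Compound effects on proliferation are scored in DT40 Tdp1-/-;hTDP1 cells in the absence of CPT. ATP levels (CellTiter-Glo luminescence) are recorded after a ≥48 hr, 37 °C incubation.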
ELG1 repair inh – inhibitors of ELG1-dependent DNA repair in HEK293T cells; AID 504467; 330,000 compounds, 2.3% hits; Potency, µM (titrated, usually from 46.1 µM), without a hit: at the top dose activity change, negative = inhibition, hits mostly inhibitors; HEK293T ELG1-luciferase reporter, luminescence, 16 h; DNA damage induced by 5-fluorouridine; further: potency means the concentration at half of the fitted maximal effect; nearly all actives have a fitted effect of over 55% in size
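HEK293T cells expressing luciferase-tagged ELG1 (2,000/well) received 5-Fluorouridine plus compound or DMSO for 16 hr at 37 °C. Luciferase was read by ONE-Glo luminescence after 30 min at room temperature.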
RORg inh – blocks mouse ROR gamma transcriptional activity; Potency, µM (series often up to 53.6 µM), without a hit: top-dose activity change, negative = inhibition, most hits filed as inhibitors; Drosophila S2 Gal4-RORgamma UAS-luciferase reporter, 20 h; 310,000 compounds, 5.4% hits; P51450; further: potency means the concentration at half of the fitted maximal effect; nearly all actives have a fitted effect of over 60% in size
Target sequence (P51450 whole entry, looked up, the tested form may be a part): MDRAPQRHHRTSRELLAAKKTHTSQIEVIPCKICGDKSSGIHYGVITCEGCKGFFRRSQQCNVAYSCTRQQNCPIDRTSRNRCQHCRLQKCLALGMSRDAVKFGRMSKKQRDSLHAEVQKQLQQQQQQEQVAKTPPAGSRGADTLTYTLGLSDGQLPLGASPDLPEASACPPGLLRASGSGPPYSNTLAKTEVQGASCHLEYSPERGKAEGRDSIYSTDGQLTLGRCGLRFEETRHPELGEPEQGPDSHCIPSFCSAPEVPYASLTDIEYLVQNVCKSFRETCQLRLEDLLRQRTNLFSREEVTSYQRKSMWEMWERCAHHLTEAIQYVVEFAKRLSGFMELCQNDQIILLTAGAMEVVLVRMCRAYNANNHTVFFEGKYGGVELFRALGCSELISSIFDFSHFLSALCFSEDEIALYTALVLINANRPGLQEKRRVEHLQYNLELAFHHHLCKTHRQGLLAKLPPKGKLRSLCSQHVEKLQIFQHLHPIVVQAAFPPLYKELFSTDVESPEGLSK
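A Gal4/UAS one-hybrid system in insect cells: metallothionein-promoter Gal4–ROR gamma fusion plus Photinus luciferase reporter. Copper sulfate 700 uM final, 20 hr ambient incubation, luminescent detection after 10 min with reagent.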
IL1B secr inh – inhibitors of inflammasome signaling (IL-1 beta secretion). THP-1 LPS/ATP IL-1B secretion, AlphaLISA, 16 h; hits give low values. activity change, % at 57.5 µM. 360,000 compounds, 4.7% hits. AID 743279; in the data active means activity change below about -50%; inconclusive means mostly about -30% to -49%
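THP-1 cells pretreated 1 hr with compounds (up to 57.5 uM final), then stimulated with LPS (250 ng/mL final) plus ATP (1.25 mM final); secreted IL-1B measured by AlphaLISA after 16 hr, decreased signal indicating inhibition.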
Gal4-VP16 FLuc – Gal4-VP16 reporter inhibition counter-screen; Drosophila S2 Gal4-VP16 UAS-luciferase, luminescence, 20 h; Potency, µM (series often up to 53.6 µM), without a hit: at the top dose activity, negative = inhibition, usual class: inhibitors; 310,000 compounds, 3.5% hits;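 further: Gal4-VP16 expression switched on by copper sulfate through the metallothionein promoter; potency means the concentration at half of the fitted maximal effect; nearly all actives have a fitted effect of over 50% in size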
Starred values were filed as active, the others as inactive; ? = inconclusive; . = no result shown; [ ] = remark or other dose. Unless noted, the call rests on the fitted dose curve; in most records, active means well fitted curve in the direction sought with a large enough effect; inconclusive means small, poorly fitted or top-dose-only effect, or another doubt; inactive means no such curve, though single readings can be large; an effect the other way counts as inactive or inconclusive. On the % scale 0 is the no-effect control and ±100 the full control effect.

SMILES	TDP1 cell CPT	TDP1 cell noCPT	ELG1 repair inh	RORg inh	IL1B secr inh	Gal4-VP16 FLuc
O=[N+]([O-])c1cc(Cl)c2cccnc2c1O	?	18µM*	?	2.8µM*	126	4µM*
CCC(C)NC(=O)c1cn(CC)c2ccc(S(=O)(=O)N3CCCCCC3)cc2c1=O (stereo not drawn)	11%	?	6.5µM*	12%	?	2%
O=C(O)[C@@H]1[C@@H]2C[C@H]3c4[nH]c5ccccc5c4CCN3C[C@@H]2CC[C@@H]1O	.	.	.	-32%[16.9 µM]	.	8%[17 µM]
CC(C)[C@H](NC(=O)c1c(F)cccc1F)C(=O)N1CCN(c2ccc(F)cc2)CC1	?	21µM*	?	0%	-10	11%
CCOc1ccc2c(c1)c(=O)c(S(=O)(=O)c1ccc(CC)cc1)cn2Cc1cccc(Cl)c1	-23%	-23%	.	.	.	.
CCOC(=O)c1c(CCl)nc2ccccc2c1-c1ccccc1	13µM*	23µM*	-7%	-16%	-19	-1%
CCOc1cc(CNc2ccc(N3CCOCC3)cc2)cc(Br)c1OCC	?	16µM*	-26%	166%	?	-18%
COC(=O)c1cc(NC(=O)CCc2c(C)nc3cc(-c4ccccc4)nn3c2C)cc(C(=O)OC)c1	7%	1%	.	.	.	.
COc1ccc2nc(N(Cc3cccnc3)C(=O)c3ccco3)sc2c1	-11%	-4%	.	.	.	.
O=C1C2=C(Nc3ccccc3SC2c2ccc(Cl)c(Cl)c2)c2ccccc21 (stereo not drawn)	15µM*	26µM*	.	.	.	.
CCC(=O)N1CCc2cc(CNC(=O)C(CC)c3ccccc3)ccc21 (stereo not drawn)	-18%	-21%	.	.	.	.
CCCC(c1nnnn1C(C)(C)CC)N(CCCO)Cc1cc2cc(C)cc(C)c2[nH]c1=O (stereo not drawn)	?	?	-2%	?	-12	?
CCc1nc2ccc(C(=O)Nc3ccc(Cl)c(Cl)c3)cn2c1N(C)Cc1ccc(OC)cc1	16µM*	?	.	.	-61*	.
COc1cccc(NC(=O)CSc2nccn2-c2cccc(OC)c2)c1	?	?	?	17%	-13	-16%
O=NN(CCCl)C(=O)NCC1=C[N+](=O)CC=C1	0%	-16%	.	.	-1	.
O=[N+]([O-])c1ccc(NC2CCN(Cc3ccccc3)CC2)c([N+](=O)[O-])c1	?	21µM*	-4%	3%	-3	15%
COc1cc(OC)c(NS(=O)(=O)c2c(C)nc3sc(C)cn3c2=O)cc1Cl	?	15µM*	.	.	.	.
CC1=CC(=O)C(C(C)C)=CC1=NC(=O)c1ccc(C)cc1	2.3µM*	2.1µM*	18%	-14%	15	-9%
COc1ccc(S(=O)(=O)N2CCC3(CC2)OCCN3S(=O)(=O)c2cccs2)cc1	-15%	?	-19%	.	8	.
CCOc1ccc(-c2cc(C(=O)NCc3ccc(F)cc3)[nH]n2)c(C)c1	-29%	-28%	.	.	?	.
Cc1[nH]c2ccccc2c1/C=C/c1nc2ccccc2c(=O)n1-c1cccc([N+](=O)[O-])c1	?	18µM*	2%	-26%[10 µM]	1	?
CCOc1ccc(CCNC(=O)c2cn(CC)c3ccc(S(=O)(=O)N4CCc5ccccc5C4)cc3c2=O)cc1OCC	18µM*	12µM*	.	.	.	.
COc1cc(/C=C(\C#N)C(=O)N2CCc3ccccc32)ccc1O	?	-16%	11%	-3%	11	-12%
O=C(CC1Sc2ccccc2NC1=O)NNc1cccc(Cl)c1Cl (stereo not drawn)	?	?	.	.	-2	.
Cc1cc(C)nc(N/N=C/C2=C(N3CCOCC3)C(=C/c3ccccc3)/CC2)n1	16µM*	12µM*	16µM*	-11%	-23	-20%
SMILES	TDP1 cell CPT	TDP1 cell noCPT	ELG1 repair inh	RORg inh	IL1B secr inh	Gal4-VP16 FLuc
CCOC(=O)Cc1csc(NC(=S)NC(=O)c2ccc(C)cc2)n1	?	?	?	5µM*	-4	8.9µM*
Cc1oc(-c2ccc(C(=O)NCCC(C)C)cc2)nc1CS(=O)(=O)c1ccccc1	-23%	-18%	.	.	.	.
CCOC(=O)c1c(C)oc2nc(C)nc(N3CCN(c4cccc(C)c4C)CC3)c12	21µM*	18µM*	.	.	.	.
N#Cc1ccccc1CSC1=NCCS1	0%	-17%	10%	-3%	-89*	-10%
Cc1cc(C)c(OCC(=O)OCC(=O)NNC(=O)c2ccccc2F)c(C)c1	-6%	1%	11%	.	-16	.
Nc1cc(Cl)ccc1C(=O)OCC(=O)NC1CCCCCCC1	?	3%	?	.	-24	.
Cc1cccc(CN2CCC(C(=O)Nc3cccc(-c4cscn4)c3)CC2)n1	?	23µM*	?	-9%	-6	-16%
COc1ccccc1-c1nc2c(c(SCc3cc(C)ccc3C)n1)Cc1c(CO)cnc(C)c1O2	9.2µM*	10µM*	.	.	.	.
CCCS(=O)(=O)c1c(S(=O)(=O)CCC)c2ccccn2c1C(=O)OC	21µM*	16µM*	9%	30%	7	0%
CC(Oc1ccc(Cl)cc1)C(=O)NCCN1C(=O)S/C(=C\c2cccnc2)C1=O (stereo not drawn)	21µM*	18µM*	?	-25%	-78*	?
O=[N+]([O-])c1cc(/C=N/N2CCOCC2)cs1	12%	-5%	-3%	26%	-13	19%
CCc1ccc(CNC(=O)CCN2C(=O)COc3ccccc32)cc1	5%	?	.	.	.	.
COc1nnc(-c2ccc(N3CCOCC3)c(NC(=O)c3ccco3)c2)c2ccccc12	?	26µM*	?	-15%	-16	-2%
Cc1cccc(-c2nc(CN3CCCC(C(=O)NC4CCCCC4)C3)c(C)o2)c1 (stereo not drawn)	21µM*	21µM*	-10%	-13%	-6	1%
CCCCCCCCCCN(CCCCCCCCCC)c1ccc(/C=C/c2ccnc3ccccc23)cc1	-24%	-28%	.	.	.	.
Cc1cc(O)c(S(=O)(=O)c2ccccc2)c(C)c1NS(=O)(=O)c1ccccc1	-25%	?	?	-15%	52	2%
O=C(Nc1ccc(S(=O)(=O)N2CCc3ccccc32)cc1)c1ccco1	?	?	21µM*	?	-11	-9%
